Screening results from PubChem BioAssay.
An excerpt weighted towards active compounds, which were near 11% of everything screened.
G9a block: G9a (human) methyltransferase inhibition; Q96KQ7; G9a H3K9 monomethylation, AlphaScreen, 2 h; Potency, µM (titrated, usually from 102 µM), inactives show at the top dose activity, negative = inhibition, most hits filed as inhibitors; 8.8% of 350,000 active; AID 504332; also: potency is read from the fitted curve at half-maximal effect; nearly all actives have a fitted effect of over 75% in size
Target sequence (Q96KQ7 913-1193 limits assumed): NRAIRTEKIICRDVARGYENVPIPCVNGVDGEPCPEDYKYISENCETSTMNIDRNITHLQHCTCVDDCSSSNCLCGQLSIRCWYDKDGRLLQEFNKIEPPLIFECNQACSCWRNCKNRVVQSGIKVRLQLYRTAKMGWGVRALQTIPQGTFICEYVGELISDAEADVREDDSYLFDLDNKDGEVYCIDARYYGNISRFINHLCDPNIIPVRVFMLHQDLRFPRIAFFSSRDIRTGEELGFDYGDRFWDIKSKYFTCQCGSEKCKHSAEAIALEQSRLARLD
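Enzyme 20 nM + cpd, 15 min RT; add b-H3K9 pep 500 nM / SAM 20 uM; 2 h RT; anti-H3K9me1 Ab 0.5 ug/mL + SA donor / anti-rabbit acceptor beads 20 ug/mL each, 10 min; AlphaScreen read.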
Tau fibril ThT: tau fibrillization inhibition (ThT binding) | P10636 | recombinant tau K18 P301L, heparin-induced fibrillization, ThT fluorescence | Potency, µM (highest dose often 57.4 µM), for inactives: at the highest dose activity, negative = inhibition, usual class: inhibitors | 2.1% of 270,000 active | AID 1460; also: potency is read from the fitted curve at half-maximal effect; nearly all actives have a fitted effect of over 55% in size
Target sequence (P10636 561-689 P618L limits assumed): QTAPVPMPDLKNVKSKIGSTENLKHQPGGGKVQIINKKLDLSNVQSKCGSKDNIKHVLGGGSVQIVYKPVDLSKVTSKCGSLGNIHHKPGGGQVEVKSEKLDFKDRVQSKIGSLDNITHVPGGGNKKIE
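Using a mix of unlabeled (15 uM) and Alexa 594-labeled (0.24 uM) tau K18 P301L, heparin-triggered fibrillization over 6 hr at 37 C was scored by ThT fluorescence.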
FBPA coupling cs: inhibits coupling enzyme system, counter-screen for aldolase hits. activity change, negative = inhibition, % at 58.2 µM, hits read low. AID 2472. 0.67% of 290,000 active. coupling enzyme system counterscreen, AmpLite Red fluorescence; in the data active = activity change below about -30%
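Final compound at 57.5 uM, incubated 10 min at RT with coupling enzyme reagent (glyceraldehyde-3-phosphate), then 20 min with substrate and AmpLite Red detection. Fluorescence read at 525/598 nm; tests interference with the coupling assay, not aldolase inhibition.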
Sfp inh: inhibitors of Bacillus subtilis Sfp phosphopantetheinyl transferase. Q9F4F7. Biochemical Sfp PPTase activity, qHTS. Potency, µM, without a hit: largest response in the series, negative = inhibition, usual class: inhibitors. 3.5% of 310,000 active;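 also: the enzyme is Sfp with the accession as filed and its product quenches rhodamine fluorescence; potency is read from the fitted curve at half-maximal effect; 0% = enzyme reaction without inhibitor and -100% = no enzyme wells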
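Sfp 15 nM + cpd, 15 min RT; start w/ rhodamine-CoA 5 uM, BHQ-2-YbbR 12.5 uM (final); 50 mM Hepes pH 7.6, 10 mM MgCl2, 0.01% NP-40, 0.01% BSA; read 525/598 nm at 0 and 30 min.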
Tau FP inhib: blocks human tau fibril formation measured by polarization. 0.39% of 280,000 active. Potency, µM (doses to about 57.7 µM), for inactives: at the highest dose activity, negative = inhibition, actives largely listed as inhibitors. K18 P301L tau heparin fibrillization, Alexa594 FP, 6 h. P10636; also: potency is read from the fitted curve at half-maximal effect; nearly all actives have a fitted effect of over 55% in size
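Read-out: fluorescence polarization of Alexa 594-labeled tau (0.24 uM), 555 nm excitation, 632 nm emission. Mixtures held 15 uM unlabeled K18 P301L, compound and 20 uM heparin, pH 7 acetate buffer, incubated 6 hr at 37 C.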
Tau fluor counter: counter-screen for tau fibril formation inhibitors. tau K18 P301L (four-repeat tau fragment) Alexa594 fluorescence, heparin fibrillization. AID 1463. Potency, µM (titrated, usually from 57.7 µM), inactives show at the top dose activity change, negative = decrease. 0.93% of 280,000 active; also: potency is read from the fitted curve at half-maximal effect; nearly all actives have a fitted effect of over 55% in size
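Human K18 P301L tau (15 uM unlabeled plus 0.24 uM Alexa 594-labeled, final) in 100 mM sodium acetate pH 7 was mixed with compound and 20 uM heparin and incubated 6 hr at 37 C.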
* marks the source's active call; other numbers are inactive results; ? = inconclusive; nt = no result given; ! = not confirmed by another sample; [ ] = dose if it differs, or a comment. Unless noted, calls follow the shape of the dose curve; as a rule, active = well fitted curve in the direction sought with a large enough effect; inconclusive = small, poorly fitted or top-dose-only effect, or another doubt; inactive = no such curve, though single readings can be large; an effect the other way counts as inactive or inconclusive. Unless noted, % is scaled to controls: 0 for no effect and ±100 for the full control effect.

SMILES	G9a block	Tau fibril ThT	FBPA coupling cs	Sfp inh	Tau FP inhib	Tau fluor counter
C[c-]1[c-](C)[c-](C)[c-](C)[c-]1C.[Fe].c1cc2nccc(N3CCCC3)[c-]2c1 (stereo unspecified)	?	32µM*	-33*!	89µM*!	?	?
COCc1nnc(NC(=O)C2CC(=O)N(C3CCCCC3)C2)s1 (stereo unspecified)	nt	nt	3	-9%	nt	nt
O=C(CCCCn1c(=O)[nH]c2ccsc2c1=O)NCc1ccc2c(c1)OCO2	24%	-8%	8	16%	4%	-1%
Cc1cccc2cc(C(c3nnnn3CC3CCCO3)N3CCc4ccccc4C3)c(=O)[nH]c12 (stereo unspecified)	3.2µM*	?	-44*	20µM*	-4%	-1%
CC/C=C\C/C=C\C/C=C\C/C=C\C/C=C\C/C=C\CCC(=O)O	7.1µM*	16µM*!	0	79µM*!	?	-1%
COc1ccccc1N1CCN(c2csc3ccc(Cl)cc3c2=O)CC1	1%[59 µM]	?	nt	nt	6%	-8%
COc1ccc(C2=C(Nc3ccc(Br)c(C)c3)c3ccccc3C2=O)cc1	2.8µM*	?	nt	nt	6%	4µM*[quencher]
COc1cccc(CN2CCN(C(=O)c3cccc4ccccc34)CC2)c1	nt	nt	3	-13%	nt	nt
CCOc1ccc(S(=O)(=O)N(CC)CC)cc1NS(=O)(=O)c1ccc(F)c(F)c1F	-8%[59 µM]	-4%	12	15%	2%	-13%
Cc1ccc2c(c1)C(c1ccccc1)N(C(=O)COc1ccc(Cl)cc1Cl)CC(=O)N2 (stereo unspecified)	-9%[59 µM]	-12%	nt	nt	-6%	-15%
Clc1ccc(CN2CCSCC2)c(Cl)c1	10µM*	nt	-1	-13%	nt	nt
N[C@@H](Cc1ccccc1)C(=O)O	-34%[12.7 µM]	0%	2	25%	2%	-8%
N#C/C(=C/c1ccc(N2CCOCC2)o1)C(=O)Nc1ccccc1	-2%	?	-3	?	7%	-24%
C(=N\Nc1nc(N2CCCCC2)nc(N2CCCCC2)n1)/c1c[nH]c2ccccc12	?	?	-15	25%	5%	?
Cc1cc(-c2n[nH]c(=S)n2/N=C/c2ccc(C)s2)n[nH]1	1.8µM*	-4%	0	-17%	-5%	0%
CCOC(=O)CC(=O)CSc1nc(-c2cccnc2)ccc1C#N	?	?	2	9%	7%	-17%
Cc1ccc(Oc2nc(CN3CCOCC3)nc3sc4c(c23)CCC(C)C4)cc1 (stereo unspecified)	79µM*	?	10	?	-7%	-3%
Cc1cc(N2CCN(c3cccc(C(F)(F)F)c3)CC2)n2nc(-c3ccccc3C)nc2n1	-4%[59 µM]	?	nt	nt	4%	-6%
COc1ccc(CNC(=O)c2c(Nc3ccccc3C)sc(C(=O)c3ccccc3)c2N)cc1	11µM*	-17%	nt	nt	?	?
Cc1cc(C)c2c(c1)N[C@H](c1cccs1)[C@@H]1CCO[C@H]21	3%	-13%	2	14%	1%	-24%
O=C(O)C(Cc1ccccc1)N1C(=O)/C(=C/c2ccccc2)SC1=S (stereo unspecified)	?	?	7	-2%	0%	0%
COCCN=C1NN=C(c2ccc(NC(C)=O)cc2)CS1	?	28µM*	0	40µM*	?	-27%
COc1ccc(NC(=S)NC23CN4CN(CN(C4)C2)C3)c(OC)c1	?	-5%	-2	-3%	6%	-6%
COC(=O)Cn1c(=O)c2c(n(Cc3ccccc3)c1=O)N/C(=C/c1ccc(Br)cc1)C2=O	29%[12.7 µM]	16µM*	1	5%	9%	?
COc1ccc(-n2c(Cc3cccn3C)nnc2SCC(=O)Nc2cccc(C)c2C)cc1	45µM*	?	2	-10%	1%	-10%
SMILES	G9a block	Tau fibril ThT	FBPA coupling cs	Sfp inh	Tau FP inhib	Tau fluor counter
CCCS(=O)(=O)C/C(N)=N/OC(=O)c1ccccc1Cl	40µM*	nt	0	-18%	4%	2%
N#CC1=C(S)N=C(N)C(c2nc(-c3ccccc3)cs2)C12CCCCC2 (stereo unspecified)	-23%[59 µM]	?	0	0%	?	-25%
O=C(CSCc1nc2cccnc2n1C1CCCCC1)NCc1cccc(Br)c1	16%[59 µM]	?	nt	nt	1%	-19%
c1ccc(-c2nc3ccccn3c2NC2CCCC2)nc1	26%[12.7 µM]	?	1	10µM*	8%	-29%
CCOC(=O)N1CCC(NC(=O)C2CCN(C(=O)c3cc4oc(C)cc4n3Cc3c(F)cccc3Cl)CC2)CC1	35µM*	?	-5	20µM*	-5%	-5%
NNC(=O)C(=O)NCCCN1CCOCC1	56µM*	-11%	0	5%	-3%	-7%
CC(C)Nc1cc(N2CCN(C3CCCCC3)CC2)c2noc3c2c1C(=O)c1ccccc1-3	?	?	nt	nt	-3%	?
CCOC(=O)N1CCN(C(=S)NC(=O)c2cncc(Br)c2)CC1	4µM*	0%	1	-19%	-1%	9%
CN(CC(=O)Nc1ccc(F)c(F)c1)S(=O)(=O)c1cccc2cccnc12	6%	nt	nt	11%	nt	nt
COc1cc2ncnc(N[C@H](C)c3ccccc3)c2cc1OC	-32%	nt	3	0%	nt	nt
Nc1c(S(=O)(=O)O)cc(Nc2ccc(Nc3nc(Cl)nc(Nc4ccc(S(=O)(=O)O)cc4)n3)c(S(=O)(=O)O)c2)c2c1C(=O)c1ccccc1C2=O	1µM*	4µM*	nt	nt	10µM*	2.8µM*[quencher]
Cc1ccc(CCNC(=O)c2ccc3c(c2)N(Cc2cccc(Cl)c2)C(=O)c2ccccc2S3(=O)=O)cc1	-2%[59 µM]	11%	nt	nt	?	-12%
CC(=O)C(Sc1ccc2nnc(-c3cccnc3)n2n1)C(C)=O	71µM*	-1%	4	-13%	7%	-3%
CC(C)CCNC(=O)c1cc(-c2ccc(Br)s2)nc2ccccc12	-3%[59 µM]	6%	nt	nt	-2%	5%
COc1cc(OC)cc(C(=O)NNC(=S)Nc2ccccc2OC)c1	40µM*	?	4	3%	13%	-6%
CN(C)S(=O)(=O)c1ccc(NC(=O)CN2CCN(C(c3ccccc3)c3ccccc3)CC2)cc1	-7%	-14%	0	16%	-12%	-9%
COc1ccc(/C=C2\SC(=S)N(CC(=O)OCC(=O)Nc3ccc([N+](=O)[O-])cc3OC)C2=O)cc1	nt	?	-3	?	4%	-20%
O=C(c1ccccc1)N1CCN(c2ccc([N+](=O)[O-])c(NCC3CCCO3)c2)CC1 (stereo unspecified)	?	?	-1	1%	-2%	-19%
COCCNC(=O)CCN1C(=O)c2cccnc2Oc2ccc(C)cc21	2%[59 µM]	-2%	nt	nt	1%	-1%
O=C(NCC1OCCc2ccccc21)c1cc(COc2ccc(F)cc2Cl)on1 (stereo unspecified)	1%	-3%	0	10%	-8%	-8%
CCn1c(SCC(=O)Nc2oc(-c3ccccc3)c(-c3ccccc3)c2C#N)nnc1-c1ccncc1	7.9µM*	?	15	-7%	-1%	?
CCN(CC)CCN(CC(=O)N(C1CCCCC1)C1CCCCC1)C(=O)c1cccnc1	50µM*	-9%	1	-23%	-6%	-9%
CSc1nsc(/C=C/Nc2ccc(C(=O)O)cc2)c1C#N	13µM*	?	-13	-23%	-5%	-25%
